Results published in PubChem BioAssay AID1347426 (Functional Genomics Laboratory (NCATS/FGL), 2020).
Screen size: about 31,000 sequences; about 1,400 (4.5%) were called active. The entries come from a sample that favours actives as a whole. Unmarked numbers belong to inactive results.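 How the source made its calls: active means median seed-adjusted z-score above 1 or below -1; inactive means the rest.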

Assay: Novel Modifiers of Survival Motor Neuron (SMN) Protein: Gene Identification via Genome-wide siRNA Screen;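 further: luminescence tracks full-length SMN protein made from the SMN2 reporter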
Conditions: HEK293T SMN2-luciferase reporter, siRNA knockdown, 72 h; actives lie on both sides
Procedure, shortened: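 Steps: spot 1 pmol siRNA, add Lipofectamine RNAiMax in serum-free DMEM, seed HEK293T SMN2–luciferase reporter cells; incubate 72 h at 37 °C; add ONE-Glo; normalize luminescence to control siRNA, log10, MAD. Candidates: |MAD| > 1.0.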

Row | Sequence | median seed-adjusted z-score
1 | CAGCAGUACCGACAGAAGATT against ATAD3B | -0.624
2 | CCAUGACAACUUUCACUGATT against AGFG2 | -0.289
3 | AGAUCAAGUUUGCCCUAAATT against HDGF2 | 0
4 | GCACGAAUUUCAGCACCAATT against HOXD1 | 0.144
5 | AGAUGAUCGCUGAGUUCAATT against TNNC2 | -0.773
6 | GCAUACGCAGGAUCCUGGATT against KRT34 | 0.124
7 | CCACAUGCUUCAAACAUCATT against TOR1A | -0.231
8 | CCUCAGAUCUGAUGUCCAATT against VPS4A | 0
9 | GGAAGAAAGCGGGACUUUUTT against PPME1 | 0.342
10 | CCAAAGUGGGUGUCAACGATT against BGN | 0.376
11 | CGAACGACAGUUCCACAAATT against PDE6A | 1.25 (active)
12 | GACCUGCCGUGAUAUCGUUTT against PSMA3 | -0.81
13 | CAAAUCUGCUCAUCGAAAATT against MID1 | -0.294
14 | GGACAAAUUUUGGAGAGAATT against COG2 | 0.791
15 | GGCCGAGUGUACUACUUCATT against PIN1 | 0.156
16 | CCUUGUCACAGGUCAAUCATT against VWF | 0.159
17 | CCACUGCAACUGUAAUUCUTT against PROCA1 | -0.502
18 | UCUUAUCCUUUGUCGCAGATT against LMO3 | 0.496
19 | CGCCGACUGUCAUGCUUCATT against FCN1 | 0.346
20 | GAUACUUUGCCGUCAAUUATT against CA5B | 0.317
21 | CAGUGACUAUGAGAGUGUATT against SCARB2 | -0.244
22 | GAGACAAGCUUCAACCACATT against SERPINA5 | -1.01 (active)
23 | GGUUAGCUUAUGUUACAUATT against E2F3 | -0.215

Row | Sequence | median seed-adjusted z-score
24 | GGAUAUGCCUUAGAUUACATT against PRTFDC1 | 0.493
25 | GAAACAACUUGAUUUCGAATT against PCDHB8 | 1.15 (active)
26 | CAGCUUUACGAGUAUGCAATT against HS6ST3 | -0.405
27 | GGAAAACGGCAUUGCAGAATT against SLC23A2 | -0.0585
28 | GAAUUCGACCAGUAUUUGATT against SOX7 | -0.387
29 | CCAUCACCGUUGAUGACAATT against JAK1 | 0.0199
30 | CCCUUACUACAACUACAAATT against ZBTB38 | 0.448
31 | CAACGACAGAACUAACAGATT against SENP6 | -1.03 (active)
32 | GAAGAUGUAUGGAAUUCUUTT against DARC | 0.0814
33 | GGACAAGAUUGGUGGGUUATT against PEX1 | 0.227
34 | AAACCAUCAUGCUGAGGUGTT against FCGR2A | -0.19
35 | GGCUGAUAAAAAUCCACGATT against RICS | 0.665
36 | GCAUCUACAUGACCAACCUTT against GPR35 | -1.46 (active)
37 | GCCUGGAAUUCUACCGCUATT against SLC29A1 | 0.117
38 | CAAAUACGGUAAUGCUGUATT against COX7B | -1.16 (active)
39 | CGACCCUCAGAAUGAUAAATT against ARPC3 | -0.237
40 | GGACAGCUACGUGAAGAUUTT against PAK6 | -0.57
41 | CAUCCAUUCUACAUCCGUATT against VHL | -0.0797
42 | CUCACCUACUGGAACCUGATT against ZBED4 | -0.553
43 | CAGGCUCACUCGCAAAGAATT against USP31 | -0.755
44 | CGUUGUCACUGAGAUCACATT against AVIL | -0.127
45 | GCAGUUAGAUGUCAGGACATT against PPIA | 0.0169
46 | GCAUUGAGAUGUUCCACAATT against TUFM | 1.07 (active)

Row | Sequence | median seed-adjusted z-score
47 | GAGUGUAUGUGAUCAUCGATT against PRKCE | 0.568
48 | CAAUAGUCCUGAGACCGAATT against MYST3 | -0.49
49 | GGGACUCAGUACUUCCAUATT against SLC39A8 | 0.265
50 | CCAGAAAACUUGCGAAACATT against RFX4 | -0.0226
51 | GCCUCUUAAUUUACCAGAATT against OGN | 0.0889
52 | GAACUUCUACUUUAACAAATT against HS3ST1 | 1.21 (active)
53 | GGAGAUACUCCGAACCUCATT against TEX13A | -1.22 (active)
54 | CAAUCAUGUCGAGAAAUAATT against TGIF2LX | -0.568
55 | CGGACGAAGAGAUUGGGAATT against DRAP1 | 1.08 (active)
56 | GGAGGAAUCUCGAAUGCGATT against CNOT1 | 1.2 (active)
57 | CAGAUGAAGUGAUCGGUGATT against CIITA | -0.109
58 | GCAGCUGCCGGAAAUGUUATT against KRT81 | -0.0955
59 | GAGACCUAAUGUUUCAUAUTT against PRKCI | 0.386
60 | AGAACAAAGACCUAAUGGATT against TNNT3 | -0.293
61 | UGAAAAACAUUAACAAGCATT against RNASE7 | 1.07 (active)
62 | UGGUGCUGUUGGUAAAACATT against CDC42 | -0.0938
63 | UUGAUAAGGUUAAACCACATT against CSTA | -0.351
64 | GACCUGGGCAGAUUCCAAATT against MMP9 | -1.15 (active)
65 | GGAAGGAUAUUACACCUAUTT against MMP24 | -1.28 (active)
66 | GAGUCAGGACAAGAAGAUUTT against PHPT1 | 1.27 (active)
67 | GACCUGAAUUGUAUCAUCATT against MAPK3 | -0.573
68 | GGACAAGGCUAACAUCCCATT against HMGA1 | 0.557
69 | GCUUCCAACUGCUUAUAUATT against TP53RK | 0
